Assay results taken from PubChem BioAssay AID1076 (NMMLSC, 2008).
Active and inactive are the calls of the source.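 The calls were made as follows: active = cell event count below 40, meaning activity score above 60 where score is 100 minus count; inactive = the rest.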

Experiment: LNCaP cell loss by flow event count, confirmation, cytotoxicity control for prostate differentiation activator project, single point (AID 1076);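 also: counts scatter-gated live cells after medium removal discards detached dead cells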
Details: flow cytometry event count, 4 d, stronger effect = lower value

| Compound | cell event count (at 100 µM) | cell event count (event count, at 10 µM) |
| --- | --- | --- |
| N=c1n(CCN2CCCCC2)c2ccccc2n1CC(O)COc1ccccc1 (centres undefined) | 20 (inactive) | 178 |
| CCc1ccc(-c2nc(CN3CCC(C(=O)NCc4ccco4)CC3)c(C)o2)cc1 | 25 (inactive) | 172 |
| CCN(CC)CCCNc1oc(-c2cccc(Cl)c2)nc1C#N | 32 (inactive) | 227 |
| CCOC(=O)c1c(C)n(C)c2ccc(OCC(O)CNC(CC)CO)cc12 (centres undefined) | 99 (inactive) | 88.5 |
| CCn1c(=O)cc(SCC(=O)NCCN2CCN(Cc3ccccc3)CC2)c2ccccc21 | 228 (inactive) | 356 |
| CC(=O)Nc1cc(C(=O)N2CCOCC2)ccc1S(=O)(=O)c1ccc(C)cc1 | 272 (inactive) | 300 |
| COc1ccc2nc3oc(C(=O)NCc4cccs4)cc3cc2c1 | 307 (inactive) | 304 |
| COC(=O)CN1CCN(C(=O)c2ccc(F)cc2)c2ccccc2C1 | 112 (inactive) | 157 |
| CCc1ccc(CNC(=O)CN2C(=O)COc3ccccc32)cc1 | 78 (inactive) | 118 |
| COc1ccc(N2CCN(CCCNC(=O)C3(S(=O)(=O)c4ccc(Cl)cc4)CC3)CC2)cc1 | 93 (inactive) | 136 |
| O=C1c2ccccc2C(Nc2ccc3c(c2)OCO3)N1Cc1ccc2c(c1)OCO2 (centres undefined) | 178 (inactive) | 189 |
| CCOc1ccc2ccccc2c1C(=O)N1CCN(c2ccccc2)CC1 | 19 (inactive) | 79.5 |
| O=C(CCN1C(=O)COc2ccccc21)NCCCN1CCN(c2ccccc2F)CC1 | 186 (inactive) | 204 |
| COc1ccc(-c2coc3c(CN4CCCCC4)c(O)c(CN4CCCCC4)c(O)c3c2=O)cc1 | 7 (active) | 63 |
| COc1cccc(-c2cc(C(=O)N3CCCc4ccccc43)no2)c1 | 9 (inactive) | 336 |
| O=C(NCC(c1cccnc1)N1CCOCC1)c1cccc(Cl)c1 (centres undefined) | 175 (inactive) | 94.5 |
| COc1ccccc1N1CCN(C(=O)CCn2c(=O)[nH]c3ccsc3c2=O)CC1 | 206 (inactive) | 224 |
| Cc1oc(-c2ccc(Cl)cc2)nc1CN1CCC(C(=O)N2CCN(Cc3ccccc3)CC2)CC1 | 3 (inactive) | 224 |
| COc1ccc(N2CCN(CCCNC(=O)c3cc4sccc4n3C)CC2)cc1 | 161 (inactive) | 251 |
| CN(C)CCCN1c2ccccc2CCc2ccc(Cl)cc21 | 43 (inactive) | 74 |
| O=C(Cc1coc(-c2ccc(F)cc2)n1)N1CCOCC1 | 217 (inactive) | 71.5 |

| Compound | cell event count (at 100 µM) | cell event count (event count, at 10 µM) |
| --- | --- | --- |
| Cc1ccccc1CN1CCN(CC(=O)NCCCN2CCN(c3ccc(F)cc3)CC2)C1=O | 241 (inactive) | 195 |
| CCOC(=O)c1ccccc1NC(=O)Cn1c(-c2nonc2N)nc2ccccc21 | 72 (inactive) | 122 |
| CCOC(=O)N1CCC(NC(=O)c2cc3c(-c4cccc(OC)c4)nn(C)c3s2)CC1 | 142 (inactive) | 300 |
| Cc1cc(=O)oc(C)c1C(=O)NCCCN1CCN(c2ccccc2F)CC1 | 232 (inactive) | 308 |
| CCOc1ccc(-n2cc(C(=O)N3CCC(C)CC3)c3cc(OC)c(OC)cc3c2=O)cc1 | 202 (inactive) | 251 |
| CCOC(=O)Cn1nc(-c2ccc(Cl)cc2)cc1N | 70 (inactive) | 22 |
| CCCCOC(=O)CSc1nc2c(cc1C#N)C(=O)CC(C)(C)C2 | 203 (inactive) | 194 |
| CN(CCNC(=O)C1CC(=O)N(c2ccc(F)c(Cl)c2)C1)Cc1ccccc1 (centres undefined) | 79 (inactive) | 202 |
| CCOC(=O)C1=C(C)N=c2s/c(=C\c3ccncc3)c(=O)n2C1c1ccc2c(c1)OCO2 (centres undefined) | 17 (inactive) | 272 |
| Cc1ccccc1OCc1nc(-c2ccc(NC(=O)c3ccc4c(c3)OCO4)cc2)no1 | 31 (inactive) | 154 |
| CCc1ccc(-c2nc(CN3CCC(C(=O)N4CCN(c5ccccc5)CC4)CC3)c(C)o2)cc1 | 9 (inactive) | 254 |
| Cc1cc(NC(=O)CSc2nnc(Cn3c(=O)sc4ccccc43)n2-c2ccccc2C)no1 | 200 (inactive) | 121 |
| Cc1cc(NC(=O)CSc2nnc(C3CC3)n2C)no1 | 198 (inactive) | 100 |
| N#CC1=C(N)OC2=C(C(=O)CCC2)C1c1ccc(OC(=O)N2CCOCC2)cc1 (centres undefined) | 293 (inactive) | 223 |
| O=C(c1ccc2c(c1)OCCO2)N1CCCCC1 | 65 (inactive) | 81.5 |
| O=C(CN1CCN(Cc2ccc3c(c2)OCO3)CC1)N1CCc2[nH]c3ccc(F)cc3c2C1 | 24 (inactive) | 234 |
| CCOC(=O)C1=C(O)CCn2c1nc1ccccc12 | 206 (inactive) | 257 |
| COc1ccc(N2CCN(CCCNC(=O)C3CCCN(S(=O)(=O)c4cnc[nH]4)C3)CC2)cc1 (centres undefined) | 31 (inactive) | 92.5 |
| COc1ccc(Cc2nc(-c3ccc(-n4cccc4)cc3)no2)cc1OC | 17 (active) | 28 |
| COc1ccc(CCN2CCC(Nc3nc4ccccc4n3Cc3ccc(F)cc3)CC2)cc1 | 11 (inactive) | 728 |
| O=C(Nc1cccc(Cl)c1)N1CCN(Cc2ccccc2)CC1 | 42 (inactive) | 132 |

| Compound | cell event count (at 100 µM) | cell event count (event count, at 10 µM) |
| --- | --- | --- |
| CCOc1ccc(-c2cc(C(=O)NCCCN3CCN(CC)CC3)c3ccccc3n2)cc1 | 39 (inactive) | 156 |
| CCN1C=C(Cc2cccs2)C2=C(C1)C(c1cccs1)C(C#N)=C(N)O2 (centres undefined) | 40 (inactive) | 200 |
| O=C(CCN1C(=O)COc2ccccc21)NCCCN1CCN(c2ccc(F)cc2)CC1 | 117 (inactive) | 146 |
| CCCCC(=O)NCCc1ccc(S(N)(=O)=O)cc1 | 238 (inactive) | 92.5 |
| Cc1cc(NC(=O)c2noc3c2CCc2ccccc2-3)n(-c2ccccc2)n1 | 146 (inactive) | 367 |
| CCC(C(=O)Nc1ccccc1OC)n1c(C(=O)OC)cc2ccsc21 (centres undefined) | 41 (inactive) | 270 |
| CC(C)(O)c1cn(-c2nonc2N)nn1 | 249 (inactive) | 106 |
| Cc1cc(N2CCN(C)CC2)nc2ccc(NC(=O)c3ccc4c(c3)OCO4)cc12 | 57 (inactive) | 278 |
| O=C(NCCCN1CCN(c2cccc(Cl)c2)CC1)c1ccc(N2CCCC2=O)cc1 | 52 (inactive) | 171 |
| Cc1ccc2c(c1)c1c(n2CC(O)Cn2c(C)nc3ccccc32)/C(=N\O)CCC1 (centres undefined) | 16 (inactive) | 454 |
| O=C(NC1CCCC1)C1CCN(S(=O)(=O)c2cccc3cccnc23)CC1 | 371 (inactive) | 182 |
| COC(=O)Nc1sc2c(c1C(N)=O)CCCCCC2 | 80 (inactive) | 202 |
| Cc1cccc(-c2nsc(SCC(=O)Nc3nccs3)n2)c1 | 144 (inactive) | 169 |
| Cc1ccc(CNc2nc3ccccc3n3nnnc23)cc1 | 245 (inactive) | 196 |
| CSc1nc2ccc(Nc3nc(N4CCOCC4)nc(N4CCOCC4)n3)cc2s1 | 48 (inactive) | 138 |
| Nc1ccccc1NC(=O)c1ccccc1N | 236 (inactive) | 313 |
| COc1ccc(-c2cc3c(=O)n(CC(=O)NC4CCN(Cc5ccccc5)CC4)ncn3n2)cc1 | 180 (inactive) | 257 |
| O=S1(=O)C=C(Sc2nc3ccccc3s2)c2ccccc21 | 39 (active) | 44 |
| O=c1c2ccccc2nnn1CSc1nnc2sc3ccccc3n12 | 141 (inactive) | 143 |
| Cn1c(C(=O)NCCCN2CCN(c3ccccc3F)CC2)cc2c(=O)n(C)c3ccccc3c21 | 5 (inactive) | 170 |
| Cc1ccc(-c2noc(CCC(=O)NCCCN3CCN(c4cccc(Cl)c4)CC3)n2)cc1 | 22 (inactive) | 123 |

| Compound | cell event count (at 100 µM) | cell event count (event count, at 10 µM) |
| --- | --- | --- |
| CCOc1nc(-c2ccccc2O)nc2ccccc12 | 252 (inactive) | 250 |
| COCCNC(=O)CC(NS(=O)(=O)c1ccc(NC(C)=O)cc1)C(C)C (centres undefined) | 79 (inactive) | 62 |
| O=C(Cn1ccc2ccccc2c1=O)NCCC(=O)N1CCN(c2cccc(C(F)(F)F)c2)CC1 | 232 (inactive) | 258 |
| C=CCn1c(=N)n(CC(O)COc2ccc(OC)cc2)c2ccccc21 (centres undefined) | 37 (inactive) | 126 |
| Cc1nn(Cc2ccc(F)cc2)c(C)c1NC(=O)c1cc(-c2ccc3c(c2)OCO3)on1 | 105 (inactive) | 276 |
| CCC(CC)C(=O)Nc1cccc(C(=O)NCc2ccco2)c1 | 220 (inactive) | 155 |
| CCN(CC)CCCNC(=O)c1cc(-c2ccc(Cl)c(Cl)c2)on1 | 22 (inactive) | 165 |
| Cc1oc(-c2cccc(Cl)c2)nc1CN1CCCC(C(=O)NCCCN2CCOCC2)C1 (centres undefined) | 22 (inactive) | 220 |
| CCN(CCNC(=O)C1CCN(Cc2nc(-c3ccc(Cl)cc3)oc2C)CC1)c1ccccc1 | 24 (inactive) | 391 |
| Cn1nc(-c2ccc(Cl)cc2)c2cc(C(=O)NCCN3CCOCC3)sc21 | 10 (inactive) | 136 |
| CN(C(=O)c1ccccn1)c1nnc(-c2cccnc2)s1 | 168 (inactive) | 240 |
| O=S(=O)(Nc1cccc2ncccc12)c1cccs1 | 42 (inactive) | 78.5 |
| CC(C)(C)OC(=O)N1CCC(C(=O)N2CCCCCC2)CC1 | 223 (inactive) | 123 |
| O=C(NCCCN1CCN(c2cccc(Cl)c2)CC1)c1nc(-c2ccncc2)no1 | 166 (inactive) | 462 |
| COCCCN(C(=O)Nc1ccccc1)C(C)c1ccncc1 (centres undefined) | 238 (inactive) | 387 |
| CC1CCCCN1CCNC(=O)c1ccc2c(=O)n(CCc3ccccc3)c(=O)[nH]c2c1 (centres undefined) | 168 (inactive) | 184 |
| O=C(NCCCN1CCN(c2ccccc2F)CC1)C1CCN(S(=O)(=O)c2cccs2)CC1 | 44 (inactive) | 95.5 |
| COC(=O)c1ccccc1NC(=O)CN1CCC(n2nnc3cc(F)ccc32)CC1 | 174 (inactive) | 112 |
| Cc1ccccc1-c1nc(CN2CCC(C(=O)N3CCC(C(N)=O)CC3)CC2)c(C)o1 | 150 (inactive) | 83.5 |
